# In the library only some 4.2% were active in any assay of this set; here they are far more common.
# hgDAF-12 ag: agonists of H. glycines DAF-12 nuclear receptor; HEK293 GAL4-hgDAF12 UAS-luciferase reporter, agonist luminescence; normalized to butyrate control; activation, % at 6.8 µM; 1.8% of 370,000 active;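 active means activation above a cutoff set at the mean of all screened compounds plus 3 SD, cut at about 10% in these data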
# SMARCA2 activ: activators of SMARCA2 function; AID 652017; MG213 cells, MMTV-luciferase reporter, dexamethasone, overnight; 1% of 370,000 active; activation, % at 9.1 µM; in the data active means activation above about 7.8%
# ssDAF12 agonist: activators of S. stercoralis DAF-12 nuclear receptor. HEK293 ssDAF-12/GRIP1 lit1-tk-luc reporter, luminescence; % of 3 µM dafachronic acid response. activation, % at 6.8 µM. AID 652126. 1% of 370,000 active;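 active means activation above the mean over all tested compounds plus 3 SD, cut at about 0.9% in these data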
# DAX1 inh: DAX1 (NR0B1) inhibition, primary screen; HEK293T StAR-luciferase reporter, SF-1/DAX-1 repression relief; inhibition, % at 6.8 µM; 1.1% of 370,000 active;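 active means inhibition above the mean over all tested compounds plus 3 SD, cut at about 3.6% in these data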;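 further: higher inhibition means more luminescence from relief of DAX-1 repression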
# hcDAF-12 act: H. contortus DAF-12 activation, primary screen. HEK293 hcDAF-12 lit1-tk-luc reporter, luminescence; 0% DMSO, 100% Δ7-dafachronic acid. activation, % at 6.8 µM. 1.4% of 370,000 active. AID 652067;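 active means activation above the mean of all tested compounds plus 3 SD, cut at about 5.5% in these data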
# hgDAF12 ag: hgDAF-12 agonism, confirmation assay | shares compounds with hgDAF-12 ag | HEK293 GAL4-hgDAF12 luciferase reporter, agonist mode; percent of butyrate response | activation, % at 6.8 µM | 80% of 3,300 active | AID 743050;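 active means mean activation over triplicate wells above the hit cutoff derived from the earlier primary screen, cut at about 11% in these data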
# LXR ag 2: activates human LXR-beta, counter-screen for DAF-12 agonists; shares compounds with hgDAF-12 ag; HEK293 Gal4-LXR luciferase reporter, 24 h; activation, % at 6.8 µM; 3,300 tested, under 10 active;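 active means mean activation of the triplicate above a set limit carried over from the primary screen, none filed active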
# Target sequence (P55055 whole entry, looked up, the tested form may be a part): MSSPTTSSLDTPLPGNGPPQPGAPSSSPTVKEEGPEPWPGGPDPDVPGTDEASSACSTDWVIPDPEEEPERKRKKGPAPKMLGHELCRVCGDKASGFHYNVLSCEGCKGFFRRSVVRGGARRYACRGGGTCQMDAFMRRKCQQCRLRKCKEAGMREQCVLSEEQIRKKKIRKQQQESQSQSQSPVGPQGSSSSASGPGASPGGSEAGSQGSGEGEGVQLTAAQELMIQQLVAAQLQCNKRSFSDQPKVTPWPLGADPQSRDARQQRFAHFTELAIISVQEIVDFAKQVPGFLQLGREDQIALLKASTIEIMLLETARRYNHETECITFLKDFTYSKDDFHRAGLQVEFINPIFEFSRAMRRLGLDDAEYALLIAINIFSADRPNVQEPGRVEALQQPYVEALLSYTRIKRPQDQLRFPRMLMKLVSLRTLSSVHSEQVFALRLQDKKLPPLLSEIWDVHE
# Numbers stand for hits; - = inactive; . = not tested or not shown; ! = not active in a repeat.
SMILES,hgDAF-12 ag,SMARCA2 activ,ssDAF12 agonist,DAX1 inh,hcDAF-12 act,hgDAF12 ag,LXR ag 2
Cc1ccc2nc(-c3cccc(Cl)c3)c(Cc3ccsc3)n2c1,15.6,-,-,-,-,-,-
COc1ccc(NC(=O)CSc2nc(N)c3cc4c(nc3n2)CCCC4)cc1,18,-,-,-,-,-,-
Cc1ccc(S(=O)(=O)Nc2ccccc2[N+](=O)[O-])cc1,28,-,-,-,-,-,-
CCCCNc1ncnc2c1cnn2-c1ccc(C)cc1C,-,-,-,-,-,.,.
COC(=O)[C@]12C=CCN1[C@H](c1ccc(Cl)cc1)c1c(c3ccccc3n1S(=O)(=O)c1ccc(C)cc1)C2,-,-,-,-,-,.,.
CCOC(=O)C[C@@H]1OC[C@H](C)N1S(=O)(=O)c1ccc(C)cc1,-,-,-,-,-,.,.
CS(=O)(=O)N(Cc1ccc(Cl)cc1)c1ccc(C(=O)NCCSc2ccccn2)cc1,-,-,-,-,-,.,.
Cc1cc(C(=O)Nc2ccc3c(c2)OCCO3)ccc1[N+](=O)[O-],18,-,-,-,-,12,-
O=C(NS(=O)(=O)c1ccccc1[N+](=O)[O-])[C@H]1O[C@@H](n2ccc(=O)[nH]c2=O)[C@H](O)[C@@H]1O,15,-,-,-,-,-,-
CCOC(=O)[C@]12CCCC=C1N(Cc1ccc3c(c1)OCO3)C(=O)[C@H](CC(=O)NCC13CC4CC(CC(C4)C1)C3)C2,-,-,-,-,-,.,.
CC1(c2ccccc2)CC(=O)N(c2ccc(NC(=O)c3ccccn3)cc2Cl)C1=O (stereo unspecified),-,.,-,.,-,.,.
O=C(Nc1cccc(C(=O)Nc2ccc(Cl)cn2)c1)c1ccccc1,-,-,-,-,-,.,.
Cc1ccc(-n2ncc(N(C)C)c(Cl)c2=O)cc1,-,-,-,-,-,.,.
COC(=O)[C@]12C[C@H](CC(=O)NCc3cccc(C(F)(F)F)c3)C(=O)N(CCc3ccc(OC)c(OC)c3)C1=C[C@H](C(C)(C)C)O[C@@H]2C,-,-,-,-,-,.,.
Cc1ccc(NC(=O)Nc2ccc(F)cc2)cc1Cl,15,-,-,-,-,11,-
COc1cccc(CC(=O)N2CCN(C(=O)C(=O)c3ccc(OC)c(OC)c3)CC2)c1,-,-,-,-,-,.,.
Cc1ccc2nc(-c3ccc(NC(=O)CSc4nccc(=O)[nH]4)cc3)sc2c1,13.9,-,-,-,-,12.2,-
COC(=O)C1=CN(c2ccc3c(c2)OCO3)C(N)=C(C#N)C1c1cccc(F)c1 (stereo unspecified),-,-,-,-,-,.,.
CCOC(=O)c1ccc2nc(NC(C)=O)sc2c1,14,-,-,-,-,13,-
NNC(=O)c1ccc(Cn2cc(Br)cn2)cc1,-,-,-,-,-,.,.
C/C(=N\Nc1nccnc1Cl)c1ccc(Br)cc1,17,-,-,-,5.8,-,-
COc1ccc(NC(=O)c2cccc(OS(=O)(=O)N(C)C)c2)cc1,16.8,-,-,-,-,11.6,-
O=C(Nc1cccc(Br)c1)OC1CC2CC1[C@H]1CCCCN1C2 (stereo partly specified),-,-,-,-,-,.,.
O=C(Nc1ccc2c(c1)OCCO2)c1ccc2nccnc2c1,15,-,-,4.3,-,15,-
Cc1ccc(Cc2c(-c3ccc(Br)cc3)nc3ccc(Br)cn23)cc1,16.9,-,-,-,-,-,-
SMILES,hgDAF-12 ag,SMARCA2 activ,ssDAF12 agonist,DAX1 inh,hcDAF-12 act,hgDAF12 ag,LXR ag 2
Cc1cccc(C(=O)OCC(=O)NCc2cccs2)c1,-,-,-,-,-,.,.
CCOC(=O)C1=CCN(S(=O)(=O)c2cccc(Cl)c2)C1c1ccc(Br)cc1 (stereo unspecified),-,-,-,-,-,.,.
O=C(c1cnsn1)N1CCC(CO)(Cc2cccc(F)c2)CC1,15,-,-,-,-,-,-
O=C(/C=C/c1ccc(Br)cc1)NC1CCCCCC1,-,-,-,-,-,.,.
CCOC(=O)N1CCN(C(=O)c2cc(COc3ccc(OC)cc3Cl)on2)CC1,-,-,-,-,-,.,.
CN(C)c1cccc(C(=O)Nc2nc3ccccc3[nH]2)c1,15,-,-,-,-,-,-
Cc1ccc(C)c(NC(=O)c2cc(-c3ccc(Cl)cc3)nc3ccccc23)c1,15,-,-,-,-,-,-
Cc1ccc(NC(=O)c2ccc(F)cc2)nc1,14.6,-,-,-,-,11.7,-
Cc1ccc(-c2nc(CS(=O)(=O)CC(=O)NCCCN(Cc3ccccc3)C(C)C)c(C)o2)cc1,-,-,-,-,-,.,.
Cc1nn(-c2ccccn2)c2c1-c1nc(N)ncc1CC2,18.4,-,-,-,-,10.5,-
CC[C@@H](OP(=O)(O)[C@@H](C)N)C(=O)O,-,-,-,-,-,.,.
Cc1onc(-c2ccc(Cl)cc2)c1-c1ccn(S(=O)(=O)c2ccccc2)n1,-,-,-,-,-,.,.
O=C(O)c1cccnc1SC1CC(=O)N(c2ccccc2)C1=O (stereo unspecified),-,-,-,-,-,.,.
O=C(Nc1ccccc1O)c1ccc(Cl)cc1,22,-,1.3,-,5.8,29,-
CCCCCCn1cc(CN2CC(N3CCN(Cc4cccc(C)c4)CC3)CS2(=O)=O)nn1 (stereo unspecified),-,-,-,-,-,.,.
CCC(=O)Nc1cccc(-c2ccc(N3CCC(C)CC3)nn2)c1,18,-,1.0,-,5.8,13,-
Nc1cc(Cl)nc(N/N=C/c2c(O)ccc3ccccc23)n1,15,-,-,-,-,-,-
CC(C)Oc1cccc(-c2n[nH]c(=S)n2N=Cc2ccc(OCc3ccccc3)cc2)c1,-,-,-,-,-,.,.
Cn1c(COc2ccc(F)cc2)nc2ccccc21,-,-,-,-,-,.,.
O=C(Nc1ccc2[nH]c(=S)sc2c1)c1ccccc1,14,-,-,3.7,-,12,-
NS(=O)(=O)c1ccc(NC(=O)CSc2nnc(NC3CC3)s2)cc1,-,-,-,-,-,.,.
O=C(Nc1cccc([N+](=O)[O-])c1)Nc1ccc2c(c1)OCCO2,13,-,-,-,-,17,-
CCC(=O)Nc1ccc2c(c1)C(=O)N(C)[C@@H]1CC[C@@H](CC(=O)NCCN3CCCCC3)O[C@H]1CO2,-,-,-,-,-,.,.
CCOC(=O)c1ccc(-n2c(CN3CCOCC3)nc3ccc([N+](=O)[O-])cc3c2=O)cc1,-,-,-,-,-,.,.
Cc1ccc(-c2nc3ncccn3c2NC(=O)c2ccccc2)cc1,-,-,-,-,-,.,.
Fc1cccc(Cl)c1CN1CCN(c2nc3ccccc3s2)CC1,13,-,-,-,-,11,-
COc1ccccc1OCC(=O)Nc1nc(C)c(C)s1,14,-,-,-,-,12,-
COC(=O)Nc1ccc2c(c1)N(C(=O)CCN1CCN3CCCC3C1)c1ccccc1CC2 (stereo unspecified),18!,-,-,-,-,-,-

# Screening data (PubChem)
